“And” between values parts separate entries of the source, which are not always exact repeats. Identical values can stand only once. Screen size: about 16,000 compounds; about 5,800 (36%) were called active. Another 23% or so got no clear call; they are omitted. The call rests on the fitted dose curve; in most records, active means well fitted curve in the direction sought with a large enough effect; inconclusive means small, poorly fitted or top-dose-only effect, or effect the other way; inactive means no such curve, though single readings can be large or run the other way. This is one part of the list. More than one record can exist for a structure, and the calls need not agree.
What follows are compounds tested against Cytochrome P450 2C19 (Homo sapiens) (UniProt P33261) (assay: Cytochrome panel assay with activity outcomes). Conditions: recombinant CYP, pro-luciferin dealkylation, luminescence, p450-cyp2c19; series mostly up to 57.1 µM.
Sequence of Cytochrome P450 2C19 (Homo sapiens) (P33261 whole entry, looked up): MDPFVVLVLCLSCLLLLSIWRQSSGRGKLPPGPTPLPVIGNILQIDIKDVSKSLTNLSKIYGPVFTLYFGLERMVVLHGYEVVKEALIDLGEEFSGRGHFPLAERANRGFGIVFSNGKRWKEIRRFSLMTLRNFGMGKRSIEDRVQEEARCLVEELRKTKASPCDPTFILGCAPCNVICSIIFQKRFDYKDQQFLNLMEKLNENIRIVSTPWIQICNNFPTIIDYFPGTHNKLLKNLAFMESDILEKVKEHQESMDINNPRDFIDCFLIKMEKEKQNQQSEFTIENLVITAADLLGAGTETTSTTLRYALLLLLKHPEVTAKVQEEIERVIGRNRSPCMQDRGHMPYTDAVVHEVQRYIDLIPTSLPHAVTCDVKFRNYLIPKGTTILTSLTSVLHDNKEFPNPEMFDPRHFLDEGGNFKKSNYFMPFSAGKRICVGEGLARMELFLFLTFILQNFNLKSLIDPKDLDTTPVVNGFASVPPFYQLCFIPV
With Cc1cc(NC(=O)NC(=O)c2ccc(F)cc2F)n[nH]1 the AC50 was 11.2 µM (active).
With CCC(=O)Nc1ccccc1C(=O)OCC(=O)c1cccc2ccccc12 the AC50 was 4.47 µM (active).
For C[C@]12CC3CC(N)(C1)C[C@@](C)(C3)C2, the AC50 was “inactive and 10 µM (active)”.
In the case of COc1ccc(NC(=O)N2CCCC3(CCN(S(=O)(=O)c4ccccc4)CC3)C2)cc1, the AC50 is reported as “inactive”.
CCN(CC)CCOC(=O)c1ccc(N)cc1 was tested, and the AC50 was “inactive”.
COc1ccc(-c2nc3cnc(N4CCNCC4)nc3n(Cc3cccs3)c2=O)cc1 was tested, and the AC50 was “inactive”.
In the case of Cc1ccccc1NC1=C(C(=O)c2ccccc2)N(C)S(=O)(=O)c2ccccc21, the AC50 is reported as 8.91 µM (active).
O=c1c(-c2ccccc2)c(O)c2cccc3c2n1CCC3 was tested, and the AC50 was “inactive”.
O=C(O)/C=C\c1cnc[nH]1 was tested, and the AC50 was “inactive”.
CN(C)CC[C@H](c1ccc(Br)cc1)c1ccccn1 was tested, and the AC50 was “inactive”.
In the case of Cc1c(Cl)c(S(N)(=O)=O)cc2c1=NC=NS=2(=O)O, the activity, negative = inhibition is reported as 8.1% [at 11.4 µM] (inactive).
With Cc1ccc(OC(=O)c2ccc(N3CCOCC3)c([N+](=O)[O-])c2)cc1 the AC50 was 20 µM (active).
With CCCc1c(-c2ccc(O)cc2)nn(-c2ccc(O)cc2)c1-c1ccc(O)cc1 the AC50 was “inactive”.
O=C(c1cc(Br)ccc1O)c1cc(Br)ccc1O was tested, and the AC50 was 0.2 µM (active).
In the case of Cc1ccccc1Cn1nc(C)c(NC(=O)c2sc3ccccc3c2Cl)c1C, the AC50 is reported as 14.1 µM (active).
With Cc1nc2cnc(N(C)C)nc2n(Cc2ccc(F)cc2)c1=O the AC50 was 1.58 µM (active).
With CC(C)Oc1cccc(-n2c(CCc3c[nH]c4ccc(Br)cc34)nc3ccccc3c2=O)c1 the AC50 was “inactive”.
O=C(Nc1cccc2cccnc12)[C@@H]1[C@@H](C(=O)O)[C@H]2CC[C@@H]1O2 was tested, and the activity, negative = inhibition was 29.3% [at 11.4 µM] (inactive).
COc1ccccc1/C=C/C(=O)c1ccc(Cl)cc1 was tested, and the AC50 was 2.24 µM (active).
With CCOC(=O)/C(C(N)=NCCCO)=C(/O)c1ccccc1 the AC50 was “inactive”.
For CCCc1ccc(Oc2cc(C)nc(N3CCOCC3)n2)cc1, the AC50 was 11.2 µM (active).
Cc1ccccc1-c1nc(N(C)Cc2ccco2)c2ccccc2n1 was tested, and the AC50 was 10 µM (active).
For C#CC[N+](CC)(CC)CC#Cc1cccc(Cl)c1, the AC50 was “inactive”.
In the case of Cc1oc(-c2cccs2)[n+]([O-])c1C, the AC50 is reported as “inactive”.
In the case of Cc1cc(C(C)(C)C)c(OCCCN2CCOCC2)c(C(C)(C)C)c1, the activity, negative = inhibition is reported as -2.67% [at 11.4 µM] (inactive).
In the case of CCN1CCc2nc(NC(=O)CC(c3ccccc3)c3ccccc3)sc2C1, the AC50 is reported as 8.91 µM (active).
In the case of N[C@@H](Cc1nn[nH]n1)C(=O)O, the activity, negative = inhibition is reported as -17.6% [at 11.4 µM] (inactive).
Cc1ccc(NC(=O)Nc2ncccc2C)cc1 was tested, and the AC50 was 15.8 µM (active).
For N[C@@H](C(=O)O)c1cc(O)ccc1Cl, the AC50 was “inactive”.
CNC(=S)Nc1ccc(Nc2ccccc2)cc1 was tested, and the AC50 was 5.62 µM (active).
With COc1cc(O)oc1C=Nc1ccc(C(F)(F)F)cc1 the AC50 was 7.08 µM (active).
With COc1ccc(CNC(C)(C)C)cc1Cl the AC50 was “inactive”.
For OC[C@@H]1O[C@@H](n2cnc3c(SCc4ccccc4)ncnc32)[C@@H](O)[C@H]1O, the activity, negative = inhibition was 1.35% [at 11.4 µM] (inactive).
Cc1ccc(-c2ccc(=O)n(CC(=O)NCc3ccco3)n2)cc1 was tested, and the AC50 was 7.94 µM (active).
In the case of Oc1ccc(Cn2c(-c3ccc(O)cc3)nc3ccccc32)cc1, the activity, negative = inhibition is reported as 87.1% [at 11.4 µM] (inactive).
Oc1ccccc1-c1cc(-c2ccccc2)no1 was tested, and the AC50 was 7.94 µM (active).
With CC1CCN(CC[C@@H]2CCCN2S(=O)(=O)c2cccc(O)c2)CC1 the AC50 was “inactive”.
For Oc1oc(-c2ccccc2)nc1C=Nc1ccccc1, the AC50 was 3.98 µM (active).
CCC[C@H]1C(=O)N2C(N(C)C)=Nc3ccc(C)cc3N2C1=O was tested, and the activity, negative = inhibition was -39.6% [at 25.6 µM] (inactive).
With COC(=O)[C@@]1(Cc2ccc(OC)cc2)[C@H]2c3cc(C(=O)N4CCCC4)n(Cc4ccc(Cl)c(C(F)(F)F)c4)c3C[C@H]2CN1C(=O)c1ccccc1 the AC50 was “inactive”.
With O=C(c1ccco1)N1CCC2(CCCN(c3ccccc3)C2)CC1 the AC50 was “inactive”.
In the case of COc1cccc(/C=N/n2nnc3c(cnn3-c3ccccc3)c2=O)c1, the AC50 is reported as “inactive”.
In the case of O=C(O)[C@H](CCc1ccccc1)N1C(=O)c2ccccc2C1=O, the activity, negative = inhibition is reported as -17.1% [at 11.4 µM] (inactive).
In the case of O=C1C[C@@H](O)[C@@H](O)[C@H]2[C@@H]3C(=O)N(C4CCCCC4)C(=O)[C@@H]3CC[C@H]12, the activity, negative = inhibition is reported as 13.8% [at 11.4 µM] (inactive) and 12.1% [at 11.4 µM] (inactive) and 0.0924% [at 11.4 µM] (inactive).
CN(C)CCCO[C@H]1[C@H]([C@H](O)CO)O[C@H]2OC(C)(C)O[C@@H]21 was tested, and the AC50 was “inactive”.
In the case of Cc1c(-c2ccc(F)cc2)nc(N)c(C#N)c1-c1cccs1, the AC50 is reported as 4.47 µM (active).
For CCOc1ccc(NC2=NCC(=O)N2Cc2cccs2)cc1, the AC50 was 11.2 µM (active).
For Cc1nn(C)cc1C(C(=O)NC1CCCCC1)N(C(=O)Cc1cccs1)c1ccc(C(C)C)cc1 (stereo unspecified), the AC50 was 7.94 µM (active).
In the case of COc1ccc(-c2ccc(=N)n(CCCC(=O)O)n2)cc1, the AC50 is reported as 0.158 µM (active).
With O=c1c2ccccc2nc2n1CCc1c-2[nH]c2ccccc12 the AC50 was “inactive”.
In the case of Cc1noc(C)c1COc1cccc(C(=O)OCC(=O)N2CC(=O)Nc3ccccc32)c1, the AC50 is reported as 3.16 µM (active).
For CC(Oc1ccccc1)c1ccnn1S(=O)(=O)c1ccccc1 (stereo unspecified), the AC50 was 2 µM (active).
N=C(N)SCCc1ccncc1 was tested, and the activity, negative = inhibition was 9% [at 11.4 µM] (inactive).
For COc1ccc(C[C@H](N)C(=O)N[C@@H]2[C@H](O)[C@H](n3cnc4c(N(C)C)ncnc43)O[C@@H]2CO)cc1, the AC50 was “inactive”.
CCOc1ccccc1C1C(C#N)=C(N)Oc2n[nH]c(CC)c21 (stereo unspecified) was tested, and the AC50 was 6.31 µM (active).
In the case of CN(C)CCNC(=O)Cn1nc(-c2ccc(Cl)cc2)ccc1=O, the AC50 is reported as “inactive”.
CC(C)c1ccc(N2C(=O)CC(Sc3nc4ccccc4o3)C2=O)cc1 (stereo unspecified) was tested, and the AC50 was 1.78 µM (active).
With CCOC(=O)c1cc(-c2ccccc2)sc1NC(=O)C(C)(C)C the AC50 was “inactive”.
With CCCCOc1ccc(C(=O)CCN2CCCCC2)cc1 the AC50 was “inactive”.
Cc1c2cccc(Sc3ccccc3)c2c2c3c(cccc13)[S+](c1ccccc1)C2 (stereo unspecified) was tested, and the AC50 was 0.0631 µM (active).
In the case of COC(=O)c1cnn(C(=O)c2ccccc2Br)c1N, the AC50 is reported as 8.91 µM (active).
For CC(C)N(Cc1ccccc1)S(=O)(=O)c1n[nH]c(C(C)(C)C)n1, the activity, negative = inhibition was -40.1% [at 11.4 µM] (inactive).
In the case of CC(C)CN1CCC2(CC1)CCN(C(=O)c1cc(C(F)(F)F)cc(C(F)(F)F)c1)CC2, the AC50 is reported as “inactive”.
For Cn1c(=O)c2c(-c3cccc(F)c3)c3c(nc2n(C)c1=O)-c1ccccc1C3O (stereo unspecified), the AC50 was “inactive”.
In the case of NC(N)=NC(N)=Nc1ccccc1, the AC50 is reported as 25.1 µM (active).
CCCC[C@@H]1C[C@H]1C(NC(=O)c1ccccc1)c1ccccc1 (stereo partly specified) was tested, and the AC50 was 0.398 µM (active).
For Cc1ccc(SCC(=O)NNC(=O)C2CCCCC2)cc1, the AC50 was “inactive”.
With Cc1cc(=O)[nH]c2c1c(C)nn2C1CCOC(C)(C)C1 (stereo unspecified) the AC50 was “inactive”.
In the case of O=C(NC(=S)Nc1cccc(Cl)c1N1CCCCC1)c1ccco1, the AC50 is reported as 6.31 µM (active).
C[C@@H](C(=O)O)[C@@H]1C[C@@]1(C)[C@@H](NC(=O)OCc1ccccc1)c1ccccc1 was tested, and the AC50 was “inactive”.
With COc1ccc2[nH]cc(CCNc3ccnc(-c4ccoc4)n3)c2c1 the AC50 was 0.501 µM (active).
For COc1ccccc1CCn1c(=O)c(-c2cccc(Cl)c2)nc2cncnc21, the AC50 was 0.251 µM (active).
With O=C1c2ccccc2C(=O)c2c1ccc(C(=O)O)c2-c1ccc2ccccc2c1 the AC50 was 2.51 µM (active).
COc1cc2c(cc1OC)-c1cc(NCc3ccccn3)nc(=O)n1CC2 was tested, and the AC50 was “inactive”.
In the case of CCN(/C=N/c1sc2c(c1C#N)CCCCC2)CC, the AC50 is reported as 1.26 µM (active).
With CCCN1C(=O)C2(/C(=C(\O)c3ccc4c(c3)OCCO4)C(=O)C(=O)N2CCCOC)c2ccccc21 (stereo unspecified) the AC50 was “inactive”.
In the case of CN1CCN(c2nc3cc(C(F)(F)F)ccc3n3cccc23)CC1, the AC50 is reported as 12.6 µM (active).
With CCn1c(CC(=O)Nc2ccc(C)cc2)nnc1SCC(=O)Nc1nc(C)cs1 the AC50 was “inactive”.
With O=C1NCC2=C1C(c1ccc(Br)cc1)Nc1ccccc1N2 (stereo unspecified) the AC50 was 8.91 µM (active).
In the case of CCOC(=O)C1CCN(Cc2cnc(Oc3ccc(OC)cc3)s2)CC1, the AC50 is reported as 7.94 µM (active).
With Cc1ccccc1C(=O)NC(=S)NCC(=O)c1ccccc1 the AC50 was 4.47 µM (active).
In the case of C[C@H](N)CCCC(C)(C)O, the activity, negative = inhibition is reported as 19.9% [at 25.6 µM] (inactive).
For COc1cc(NC(=O)Cc2c(C(=O)O)[nH]c3ccccc23)cc(OC)c1OC, the AC50 was “inactive”.
In the case of O=c1c(CCc2ccccc2)nc2cnc(Oc3cccc(Cl)c3)nc2n1C[C@H]1CCCO1, the AC50 is reported as 20 µM (active).
In the case of O=C(O)c1ccc(Sc2nnnn2-c2ccccc2)c([N+](=O)[O-])c1, the AC50 is reported as “inactive”.
For CCOC(=O)c1[nH]c(C(=O)O)c(CCN(CC)CC)c1C, the AC50 was “inactive”.
O=C(O)c1ccc(CNCc2ccccc2)cc1 was tested, and the activity, negative = inhibition was -4.75% [at 11.4 µM] (inactive).
For COc1ccccc1C(=O)N/C(=C/c1ccc(Br)cc1)C(=O)NCC(=O)O, the AC50 was 25.1 µM (active).
For NC(=O)C1(N2CCCCC2)CCN(C(=O)c2cccn3c(=O)c4cc(Cl)ccc4nc23)CC1, the AC50 was 14.1 µM (active).
In the case of CC(C(=O)Nc1ccccc1Sc1ccccc1)N(c1ccccc1)S(C)(=O)=O (stereo unspecified), the AC50 is reported as 4.47 µM (active).
In the case of N[C@@H](CS(=O)O)C(=O)O, the AC50 is reported as “inactive”.

— PubChem BioAssay AID1851 (National Center for Advancing Translational Sciences (NCATS), 2009)
On the % scale 0 is the no-effect control and ±100 the full control effect.
